Data: PubChem BioAssay (NCI)
About 79,000 compounds went through this panel and 15% of them were active in at least one assay; those are over-represented in the sample as a whole. The source made the active and inactive calls. No stated cut-off is given here; in the data, active means growth inhibition above about 70%; inactive means the rest. Residues, ends and D or L forms follow the SMILES beside them. *: point of attachment. CH2Cl = ClC*

Columns and labels:
[1] = NCI Yeast Anticancer Drug Screen. Data for the rad52 strain (AID 147);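 further: 0% = growth of vehicle-treated control cultures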; details: S. cerevisiae rad52 mutant growth inhibition, stronger effect = higher value
In short: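 Inhibition of yeast growth, referenced to vehicle controls, was the measured output for a strain with defective DNA damage repair.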

[2] = NCI Yeast Anticancer Drug Screen. Data for the wt1 strain (AID 149);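 further: 0% = growth of vehicle-treated wt1 cultures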; details: S. cerevisiae wt1 strain (SPY 50644) growth inhibition, stronger effect = higher value
In short: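 Readout: yeast growth inhibition, normalised to vehicle controls, in the wt1 strain exposed to test compounds.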

[3] = NCI Yeast Anticancer Drug Screen. Data for the mgt1 strain (AID 153); details: S. cerevisiae mgt1 mutant growth inhibition, stronger effect = higher value
In short: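 In the mgt1 strain, test compounds were added and growth inhibition was determined relative to vehicle-treated controls.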

[4] = NCI Yeast Anticancer Drug Screen. Data for the rad50 strain (AID 155);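 further: 0% = growth of vehicle-only cultures of the same strain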; details: S. cerevisiae rad50 strain growth inhibition, stronger effect = higher value
In short: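 Compounds were tested on a yeast strain with an engineered DNA damage repair alteration; the reported value is growth inhibition normalised to vehicle treatment.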

[5] = NCI Yeast Anticancer Drug Screen. Data for the mec2-1 strain (AID 157); details: S. cerevisiae mec2-1 strain, stronger effect = higher value
In short: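 Each compound was tested on mec2-1 yeast, a strain altered in DNA damage repair or cell cycle control. Growth inhibition is reported relative to vehicle.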

[6] = NCI Yeast Anticancer Drug Screen. Data for the rad14 strain (AID 159);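 further: 0% = growth of vehicle-treated control cultures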; details: S. cerevisiae rad14 strain growth inhibition, stronger effect = higher value
In short: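 Compound-treated yeast with a defined DNA-repair lesion; growth inhibition normalised to vehicle-treated cultures.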

[7] = NCI Yeast Anticancer Drug Screen. Data for the sgs1 mgt1 strain (AID 161);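 further: 0% = growth of cultures given vehicle only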; details: S. cerevisiae sgs1 mgt1 strain, stronger effect = higher value
In short: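 Genetically altered yeast, compound exposure, growth inhibition relative to vehicle.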

[8] = NCI Yeast Anticancer Drug Screen. Data for the CLN2oe strain (AID 163);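 further: 0% = growth of vehicle-only control cultures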; details: S. cerevisiae CLN2oe strain, stronger effect = higher value
In short: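 First, the altered yeast strain was treated with each compound; second, its growth was measured; finally, inhibition was derived by comparison with vehicle controls.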

[9] = NCI Yeast Anticancer Drug Screen. Data for the cln2 rad14 strain (AID 165);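 further: 0% = growth equal to vehicle treated cultures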; details: S. cerevisiae cln2 rad14 strain, stronger effect = higher value
In short: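 Test compounds were added to cln2 rad14 yeast cultures; inhibition of growth was then determined by comparison with vehicle treatment.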

[10] = NCI Yeast Anticancer Drug Screen. Data for the bub3 strain (AID 167); details: S. cerevisiae bub3 mutant strain, stronger effect = higher value
In short: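 Growth of a checkpoint-deficient yeast mutant is measured after compound exposure. Values represent inhibition relative to vehicle.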

[11] = NCI Yeast Anticancer Drug Screen. Data for the wt2 strain (AID 169);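 further: 0% = growth of vehicle-treated yeast cultures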; details: S. cerevisiae wt2 strain growth inhibition, stronger effect = higher value
In short: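 The panel's yeast strains carry defined changes in DNA repair or cell cycle genes. Each strain is grown with compound, and growth loss is scored relative to vehicle.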

[12] = NCI Yeast Anticancer Drug Screen. Data for the mlh1 strain (AID 171);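 further: 0% = growth of vehicle-treated control cultures of the same strain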; details: S. cerevisiae mlh1 strain growth inhibition, stronger effect = higher value
In short: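 Inhibition values reflect reduced yeast growth in the presence of compound, referenced to vehicle controls, using a strain chosen for its alteration in DNA repair or cell cycle control.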

[13] = NCI Yeast Anticancer Drug Screen. Data for the sgs1 strain (AID 173);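 further: 0% = growth of vehicle-only control cultures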; details: S. cerevisiae sgs1 mutant, stronger effect = higher value
In short: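 Vehicle-treated cultures served as reference for growth inhibition of a yeast strain altered in DNA damage repair or cell cycle control after compound exposure.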

[14] = NCI Yeast Anticancer Drug Screen. Data for the mlh1 rad18 strain (AID 175); details: S. cerevisiae mlh1 rad18 strain growth inhibition, stronger effect = higher value
In short: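 Inhibition values reflect reduced growth of mutant yeast versus vehicle-treated controls following compound exposure; the mutations affect DNA damage repair.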

[15] = NCI Yeast Anticancer Drug Screen. Data for the rad18 strain (AID 177); details: S. cerevisiae rad18 mutant growth inhibition, stronger effect = higher value
In short: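 Steps: expose repair-mutant yeast to compound; measure growth; express as inhibition relative to vehicle control.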

[16] = at 5.0 µM (retest, dose inferred, filed as 0.5)
[17] = at 50.0 µM (retest, dose inferred, filed as 5.0)

Measured: growth inhibition

CC(=O)NC(CC(C)C)C(=O)NC(Cc1ccccc1)C(=O)CCl (stereo not drawn) (Ac-Leu-Phe-CH2Cl; configuration not given here)
inactive: [1]; at 1.2 µM -3% | [1]; at 3.7 µM 1% | [1]; at 11.0 µM 9% | [1]; at 33.0 µM 27% | [2]; at 1.2 µM -2% | [2]; at 3.7 µM -5% | [2]; at 11.0 µM -5% | [2]; at 33.0 µM -4% | [2]; at 100.0 µM 37% | [3]; at 1.2 µM -5% | [3]; at 3.7 µM -5% | [3]; at 11.0 µM -6% | [3]; at 33.0 µM -2% | [4]; at 1.2 µM -3% | [4]; at 3.7 µM 1% | [4]; at 11.0 µM 6% | [4]; at 33.0 µM 25% | [4]; at 50.0 µM 7.1% | [5]; at 1.2 µM -4% | [5]; at 3.7 µM 0% | [5]; at 11.0 µM 3% | [5]; at 33.0 µM 21% | [5]; at 50.0 µM 33.4% | [6]; at 1.2 µM -5% | [6]; at 3.7 µM -4% | [6]; at 11.0 µM -2% | [6]; at 33.0 µM 3% | [6]; at 100.0 µM 36% | [7]; at 50.0 µM 46.9% | [8]; at 1.2 µM -8% | [8]; at 3.7 µM -7% | [8]; at 11.0 µM -8% | [8]; at 33.0 µM -2% | [8]; at 100.0 µM 51% | [9]; at 50.0 µM -31.9% | [10]; at 1.2 µM -1% | [10]; at 3.7 µM -2% | [10]; at 11.0 µM -4% | [10]; at 33.0 µM 6% | [10]; at 50.0 µM 53.7% | [11]; at 1.2 µM -4% | [11]; at 3.7 µM -3% | [11]; at 11.0 µM -2% | [11]; at 33.0 µM -1% | [12]; at 1.2 µM -4% | [12]; at 3.7 µM -3% | [12]; at 11.0 µM -1% | [12]; at 33.0 µM 5% | [13]; at 1.2 µM -3% | [13]; at 3.7 µM -4% | [13]; at 11.0 µM 1% | [13]; at 33.0 µM 15% | [14]; at 50.0 µM 40.3% | [15]; at 1.2 µM -3% | [15]; at 3.7 µM -2% | [15]; at 11.0 µM 3% | [15]; at 33.0 µM 9%
active: [1]; at 100.0 µM 74% | [3]; at 100.0 µM 83% | [4]; at 100.0 µM 77% | [5]; at 100.0 µM 85% | [10]; at 100.0 µM 84% | [11]; at 100.0 µM 71% | [12]; at 100.0 µM 77% | [13]; at 100.0 µM 75% | [15]; at 100.0 µM 72%

CCNc1ccc2c(c1)C(=O)N(OS(C)(=O)=O)C2=O
inactive: [1]; at 1.2 µM 1% | [1]; at 3.7 µM 1% | [1]; at 11.0 µM 5% | [1]; at 33.0 µM 23% | [2]; at 1.2 µM 1% | [2]; at 3.7 µM 5% | [2]; at 11.0 µM 4% | [2]; at 33.0 µM 10% | [2]; at 100.0 µM 31% | [4]; at 1.2 µM 2% | [4]; at 3.7 µM 2% | [4]; [16] 4% | [4]; at 11.0 µM 8% | [4]; at 33.0 µM 18% | [4]; [17] 18% | [5]; at 1.2 µM 6% | [5]; at 3.7 µM 10% | [5]; [16] 4% | [5]; at 11.0 µM 14% | [5]; at 33.0 µM 21% | [5]; [17] 23% | [5]; at 50.0 µM 61% | [5]; at 100.0 µM 7% | [6]; at 1.2 µM 3% | [6]; at 3.7 µM 0% | [6]; at 11.0 µM 3% | [6]; at 33.0 µM 16% | [6]; at 100.0 µM 34% | [7]; [16] 3% | [7]; [17] 12% | [9]; [16] 8% | [9]; [17] 21% | [9]; at 50.0 µM 69.6% | [10]; at 1.2 µM -2% | [10]; at 3.7 µM -2% | [10]; [16] -1% | [10]; at 11.0 µM 0% | [10]; at 33.0 µM 8% | [10]; [17] 12% | [10]; at 50.0 µM 24.5% | [10]; at 100.0 µM 26% | [11]; at 1.2 µM 0% | [11]; at 3.7 µM 1% | [11]; at 11.0 µM 1% | [11]; at 33.0 µM 6% | [11]; at 100.0 µM 41% | [12]; at 1.2 µM 3% | [12]; at 3.7 µM 3% | [12]; at 11.0 µM 5% | [12]; at 33.0 µM 12% | [12]; at 100.0 µM 42% | [13]; at 1.2 µM 2% | [13]; at 3.7 µM 3% | [13]; at 11.0 µM 6% | [13]; at 33.0 µM 15% | [13]; at 100.0 µM 62% | [14]; [16] -3% | [14]; [17] 23% | [15]; at 1.2 µM 4% | [15]; at 3.7 µM 2% | [15]; at 11.0 µM 3% | [15]; at 33.0 µM 14%
active: [1]; at 100.0 µM 79% | [4]; at 50.0 µM 96.8% | [4]; at 100.0 µM 88% | [7]; at 50.0 µM 85.6% | [14]; at 50.0 µM 97% | [15]; at 100.0 µM 73%

CN(Cc1cnc2nc(N)nc(N)c2n1)c1ccc(C(=O)NC(CCC(=O)O)C(=O)O)c2ccccc12 (centres undefined)
active: [1]; at 33.0 µM 90% | [1]; at 100.0 µM 93% | [2]; at 100.0 µM 90% | [3]; at 100.0 µM 79% | [4]; at 33.0 µM 89% | [4]; [17] 80% | [4]; at 50.0 µM 81.2% | [4]; at 100.0 µM 92% | [5]; at 3.7 µM 72% | [5]; [16] 72% | [5]; at 11.0 µM 92% | [5]; at 33.0 µM 95% | [5]; [17] 94% | [5]; at 50.0 µM 87.2% | [5]; at 100.0 µM 96% | [7]; [17] 71% | [7]; at 50.0 µM 72.7% | [10]; [17] 72% | [10]; at 50.0 µM 80.3% | [10]; at 100.0 µM 84% | [11]; at 100.0 µM 78% | [12]; at 100.0 µM 83%
inactive: [1]; at 1.2 µM 16% | [1]; at 3.7 µM 24% | [1]; at 11.0 µM 66% | [2]; at 1.2 µM 12% | [2]; at 3.7 µM 17% | [2]; at 11.0 µM 28% | [2]; at 33.0 µM 69% | [3]; at 1.2 µM -18% | [3]; at 3.7 µM 1% | [3]; at 11.0 µM 25% | [3]; at 33.0 µM 51% | [4]; at 1.2 µM -2% | [4]; at 3.7 µM 22% | [4]; [16] -4% | [4]; at 11.0 µM 60% | [5]; at 1.2 µM 17% | [7]; [16] 27% | [8]; at 1.2 µM -14% | [8]; at 3.7 µM -12% | [8]; at 11.0 µM -28% | [8]; at 33.0 µM 7% | [8]; at 100.0 µM 58% | [9]; [16] -6% | [9]; [17] 45% | [9]; at 50.0 µM 35.1% | [10]; at 1.2 µM -5% | [10]; at 3.7 µM -7% | [10]; [16] -49% | [10]; at 11.0 µM 2% | [10]; at 33.0 µM 57% | [11]; at 1.2 µM -50% | [11]; at 3.7 µM -45% | [11]; at 11.0 µM -4% | [11]; at 33.0 µM 39% | [12]; at 1.2 µM 17% | [12]; at 3.7 µM 32% | [12]; at 11.0 µM 42% | [12]; at 33.0 µM 66%
